Assay results from PubChem BioAssay.
Active and inactive are the calls of the source.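 Rule for the calls, unless noted: active = inhibition of the reporter signal at or above 50%; inactive = inhibition below 50%.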

Tests used:
[1] = inhibitors of TNFa-induced NFkB p65 translocation, primary screen, imaging, HUVEC, MLSMR starter and 10KST1 sets (AID 438;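 active = inhibition above 20% together with a positive visual image hit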;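 note: compound added about 3h40 before a 20 min TNFalpha stimulation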;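 for inhibition: signal is the nuclear over cytoplasmic p65 intensity ratio per well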); settings: HUVEC TNFa-induced p65 nuclear translocation; cell count: measured here: nuclei count (cytotoxicity indicator), at 2.08 µM; inhibition: at 2 µM, stronger effect = higher value, 0% TNFa-plus-vehicle, 100% no-TNFa wells
[2] = inhibitors of mutant huntingtin aggregation, primary screen, imaging, exon1htt(103Q)mCFP cells, high-content imaging (AID 483;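 active = visual image review flags a hit and inhibition of aggregation exceeds 20%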;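 note: compound exposure lasted 3 days before fixation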;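 for nuclei count: percent of the per-plate median nuclei count of sample wells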); settings: exon1htt(103Q)mCFP cell line, aggregate imaging, at 2 µM; inhibition of aggregation: stronger effect = higher value; nuclei count: measured here: cell count, toxicity
[3] = inhibitors of E-selectin induction by TNFa, primary screen, imaging, HUVEC, immunofluorescence, MLSMR starter and 10KST1 sets (AID 487;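 active = visually confirmed hit in the image check and inhibition above 20%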;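 for inhibition: signal is fraction of cell area covered by stained E-selectin grains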;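 for nuclei count: 100% = median nuclei count of all wells on the same plate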); settings: HUVEC TNFalpha-induced E-selectin immunofluorescence imaging, at 2 µM; inhibition: stronger effect = higher value; nuclei count: measured here: cell number, toxicity
[4] = biological target: Voltage-gated potassium channel subunit beta-2 (Rattus norvegicus) (UniProt P62483); assay: KvBeta enzyme negative modulators, primary screen, biochemical, NADPH fluorescence (AID 622;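 active = fluorescence slope higher than the sample average by over 3 SD, cut at about -0.22 in these data, passing the limit was not always enough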;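 note: slope of raw intensity against log time taken from 70 to 1610 s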); settings: recombinant KvBeta, 4-cyanobenzaldehyde reduction, at 10 µM, stronger effect = higher value
[5] = biological target: Voltage-gated potassium channel subunit beta-2 (Rattus norvegicus) (UniProt P62483); assay: KvBeta positive modulators, primary screen, biochemical, NADPH fluorescence (AID 623;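 active = NADPH fluorescence slope more negative than the mean of all samples by about 3 SD, 99.7% confidence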;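 note: fluorescence intensity change per second fitted from 20 to 320 s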); settings: Recombinant KvBeta, NADPH fluorescence decrease slope, 10 min; at 10 µM; stronger effect = lower value
[6] = biological target: Alpha-2C adrenergic receptor (Homo sapiens) (UniProt P18825); assay: modulators of alpha2C/GIRK thallium flux, primary screen, cell-based, HEK293 alpha2C/GIRK1/2 (AID 624;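 active = fluorescence slope after compound addition differing from the mean of all screened samples at 99.7% confidence, in either direction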;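 note: slope of fluorescence ratio to pre-addition baseline per second over 15 to 24 s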); settings: thallium flux BTC fluorescence, at 10 µM, actives lie on both sides
[7] = inhibitors of Sendai virus-induced IRF3 signaling, primary screen, TLR/RLR signaling modifier project, cell-based, Sendai virus stimulus, luciferase, 10K MLSCN set (AID 602276;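 active = inhibition at or above 50% at 10 µM; inactive = inhibition below 50%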;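 note: firefly luciferase from ISG56 promoter only with Renilla not read in this screen; 0% = Sendai virus plus DMSO and 100% = medium plus DMSO without virus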); settings: HEK293 RL24 IRF3 luciferase reporter, at 10 µM, stronger effect = higher value
[8] = inhibitors of poly I:C-induced TLR3 signaling, primary screen, cell-based, poly I:C stimulus, luciferase, 10K MLSCN set (AID 602277); settings: HEK293-TLR3 RL24 IRF3 luciferase reporter, at 10 µM, stronger effect = higher value

Chain of Alpha-2C adrenergic receptor (Homo sapiens) (P18825 whole entry, looked up): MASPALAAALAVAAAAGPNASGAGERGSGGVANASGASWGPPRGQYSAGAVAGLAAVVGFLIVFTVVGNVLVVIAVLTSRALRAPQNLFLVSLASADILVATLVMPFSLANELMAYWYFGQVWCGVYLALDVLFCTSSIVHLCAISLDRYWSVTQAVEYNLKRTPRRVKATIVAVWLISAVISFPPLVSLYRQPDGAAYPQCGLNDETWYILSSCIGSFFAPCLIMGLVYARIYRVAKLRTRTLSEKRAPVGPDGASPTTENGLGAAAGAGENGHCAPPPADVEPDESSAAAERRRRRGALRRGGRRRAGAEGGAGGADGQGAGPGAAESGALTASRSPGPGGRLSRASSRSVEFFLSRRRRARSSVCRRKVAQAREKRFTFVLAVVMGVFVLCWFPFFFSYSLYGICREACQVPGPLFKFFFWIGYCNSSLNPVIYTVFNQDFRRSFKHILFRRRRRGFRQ
Chain of Voltage-gated potassium channel subunit beta-2 (Rattus norvegicus) (P62483 whole entry, looked up): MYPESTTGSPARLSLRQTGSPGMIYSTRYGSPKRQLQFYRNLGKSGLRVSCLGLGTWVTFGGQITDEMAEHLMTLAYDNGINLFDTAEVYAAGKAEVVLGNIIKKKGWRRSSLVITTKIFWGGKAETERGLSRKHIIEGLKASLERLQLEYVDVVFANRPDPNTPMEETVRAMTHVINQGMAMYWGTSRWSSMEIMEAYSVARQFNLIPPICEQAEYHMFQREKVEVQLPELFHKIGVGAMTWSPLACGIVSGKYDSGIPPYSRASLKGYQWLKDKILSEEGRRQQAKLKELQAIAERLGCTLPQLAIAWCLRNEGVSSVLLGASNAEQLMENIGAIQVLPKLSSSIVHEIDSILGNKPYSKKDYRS

Structure (SMILES) | cell count [1] | inhibition [1] | inhibition of aggregation [2] | nuclei count [2] [%] | inhibition [3] | nuclei count [3] [%] | fluorescence slope [4] | NADPH fluorescence slope [5] | slope [6] | inhibition [7] | inhibition [8]
COc1ccc(S(=O)(=O)n2nc(OC(=O)c3ccc(C)cc3)cc2N)cc1 | 566 | -19.6% (inactive) | -9.1% (inactive) | 106 | -31% (inactive) | 144 | -0.337 (inactive) | -1.2e-06 (inactive) | 0.00323 (inactive) | 14% (inactive) | 19.2% (inactive)
CCOCCCNC(=O)Cn1cc2c(n1)CCCCC2 | 486 | -2.3% (inactive) | 19.4% (inactive) | 88.9 | -25.4% (inactive) | 109 | -0.605 (inactive) | -1.2e-05 (inactive) | 0.00693 (inactive) | 3.75% (inactive) | 19.9% (inactive)
COC(=O)c1c(-c2cccs2)csc1NC(=O)CN1CCOCC1 | 345 | 6% (inactive) | -6.9% (inactive) | 106 | -22.6% (inactive) | 119 | -0.519 (inactive) | -5.2e-05 (inactive) | 0.00516 (inactive) | 16.1% (inactive) | 3.26% (inactive)
O=C(O)c1cccn2c(=O)c3ccccc3nc12 | 799 | -2.3% (inactive) | -14.1% (inactive) | 84.3 | -19.6% (inactive) | 126 | -0.313 (inactive) | -2.6e-05 (inactive) | 0.0061 (inactive) | 8.6% (inactive) | 6.83% (inactive)
O=C(NCc1cccs1)c1cc2c(s1)-c1ccccc1OC2 | 674 | 1.6% (inactive) | -25.1% (inactive) | 98.2 | -49.2% (inactive) | 108 | -0.122 (inactive) | -3.3e-06 (inactive) | 0.00728 (inactive) | -42% (inactive) | -187% (inactive)
COc1cc(NC2=CC(=O)CC(C)(C)C2)cc(OC)c1 | 346 | 7.5% (inactive) | -8.1% (inactive) | 110 | -3.1% (inactive) | 103 | -0.373 (inactive) | 6.9e-06 (inactive) | 0.00551 (inactive) | -4.89% (inactive) | -12.1% (inactive)
O=C(O)CCc1ccc(-c2ccc(Br)cc2)n1CC(=O)O | 339 | 7.5% (inactive) | -4.6% (inactive) | 90 | -65% (inactive) | 112 | -0.378 (inactive) | -5.5e-05 (inactive) | 0.00594 (inactive) | 10.9% (inactive) | 28.5% (inactive)
N#CCC(=O)N1CCn2c1nc1ccccc12 | 301 | -3.4% (inactive) | -20.8% (inactive) | 94.4 | -16.4% (inactive) | 101 | -0.492 (inactive) | -3.8e-05 (inactive) | 0.00588 (inactive) | 11.2% (inactive) | 24.2% (inactive)
COCC(C)NC(=O)NC(=O)c1ccc(Cl)cc1 (stereo not drawn) | 715 | 0.4% (inactive) | 10.2% (inactive) | 100 | -67.6% (inactive) | 98.3 | -0.476 (inactive) | 2.1e-05 (inactive) | 0.00585 (inactive) | 14.1% (inactive) | 12.5% (inactive)
Cc1cnn(Cc2ccccc2)c1N | 638 | 2.3% (inactive) | -4.6% (inactive) | 105 | 25.6% (inactive) | 100 | -0.6 (inactive) | -3.5e-05 (inactive) | 0.00669 (inactive) | 14.7% (inactive) | 21.3% (inactive)
Cc1ccc2c(c1)N(CC(=O)Nc1ccc3c(c1)OCCO3)C(=O)CO2 | 362 | -4.9% (inactive) | -2.2% (inactive) | 84.3 | -6.2% (inactive) | 104 | -0.293 (inactive) | -5e-05 (inactive) | 0.0057 (inactive) | 38.1% (inactive) | 99.4% (active)
O=C(Nc1ccccc1)c1cnc2n(c1=O)CCS2 | 734 | -18.7% (inactive) | 11.2% (inactive) | 106 | -25.4% (inactive) | 121 | -0.517 (inactive) | -3.2e-05 (inactive) | 0.0079 (inactive) | -16.4% (inactive) | -44.7% (inactive)
N#Cc1c2n(c(=S)n(-c3ccccn3)c1=O)CCCCC2 | 588 | -26.4% (inactive) | -14.8% (inactive) | 111 | -117% (inactive) | 144 | -0.477 (inactive) | -4.9e-05 (inactive) | 0.00579 (inactive) | -7.7% (inactive) | 11% (inactive)
COCC(=O)Nc1cc(OC)ccc1OC | 230 | -7% (inactive) | 8.8% (inactive) | 87.6 | -28.5% (inactive) | 84.6 | -0.501 (inactive) | 3.1e-05 (inactive) | 0.0057 (inactive) | 12.1% (inactive) | 31% (inactive)
CCOC(=O)C1CCCN(C/C(O)=C(\C#N)c2nc(-c3ccc(Cl)cc3)cs2)C1 (stereo not drawn) | 479 | 1% (inactive) | -6.9% (inactive) | 112 | -39.9% (inactive) | 120 | -0.499 (inactive) | -3.4e-06 (inactive) | 0.00581 (inactive) | 14.3% (inactive) | 2.09% (inactive)
CCOc1ccc(N(CC(=O)Nc2cccc(OC)c2)S(=O)(=O)c2c(C)noc2C)cc1 | 490 | -7.9% (inactive) | 18.7% (inactive) | 67 | -27% (inactive) | 109 | -0.518 (inactive) | -2.7e-05 (inactive) | 0.00799 (inactive) | 24.2% (inactive) | 22.1% (inactive)
O=C(CC(SCCO)c1ccc2c(c1)OCO2)c1ccco1 (stereo not drawn) | 538 | -10.2% (inactive) | -17.3% (inactive) | 114 | -60.6% (inactive) | 128 | -0.602 (inactive) | -5.3e-06 (inactive) | 0.00625 (inactive) | -31.1% (inactive) | -69.6% (inactive)
CCOc1ccc(NC(=O)CC2NCCNC2=O)cc1 (stereo not drawn) | 738 | -10.9% (inactive) | -1.6% (inactive) | 126 | -39.4% (inactive) | 99.2 | -0.302 (inactive) | -7e-05 (inactive) | 0.00573 (inactive) | 9.27% (inactive) | 13.9% (inactive)
CN1CCCN(CC(O)COCc2cccs2)CC1 (stereo not drawn) | 489 | -6.7% (inactive) | -19.8% (inactive) | 108 | -66% (inactive) | 153 | -0.489 (inactive) | -3.2e-05 (inactive) | 0.00614 (inactive) | -7.31% (inactive) | 24.2% (inactive)
N#CCCCCn1c(-c2cncs2)nc2ccccc21 | 431 | 14.1% (inactive) | 3.5% (inactive) | 101 | 22.2% (inactive) | 107 | -0.385 (inactive) | -4.5e-05 (inactive) | 0.00375 (inactive) | 14.5% (inactive) | 15.9% (inactive)
Cc1cc(NS(=O)(=O)c2ccc(Nc3nc(-c4sc(N)nc4C)cs3)cc2)no1 | 333 | 5.5% (inactive) | -10.4% (inactive) | 117 | -11.3% (inactive) | 103 | -0.412 (inactive) | -7.5e-05 (inactive) | 0.00495 (inactive) | 6.21% (inactive) | 25.1% (inactive)
COc1ccc(NC(=O)c2cc(C3CC3)on2)c(OC)c1 | 603 | -2.9% (inactive) | -2.2% (inactive) | 116 | -29.1% (inactive) | 107 | -0.587 (inactive) | -4.2e-05 (inactive) | 0.00532 (inactive) | -6.03% (inactive) | 2.94% (inactive)
Cc1oc(-c2ccccc2F)nc1CS(=O)(=O)CC(=O)N1CCN(Cc2ccccc2)CC1 | 853 | -4% (inactive) | -23.9% (inactive) | 90.4 | -96.8% (inactive) | 109 | -0.498 (inactive) | -4.4e-05 (inactive) | 0.00602 (inactive) | 6.04% (inactive) | -4.63% (inactive)
Cn1c(CCNC(=O)c2ccco2)nc2cc(NC(=O)C3CCCCC3)ccc21 | 359 | 0.5% (inactive) | 8.3% (inactive) | 91.1 | 42.2% (inactive) | 88.8 | -0.466 (inactive) | -0.000205 (inactive) | 0.00612 (inactive) | 6.27% (inactive) | 0.497% (inactive)
O=C(Cn1cnc2c(cnn2-c2ccc(F)cc2)c1=O)N1CCCc2ccccc21 | 427 | 1.5% (inactive) | 2.1% (inactive) | 104 | -61.6% (inactive) | 110 | -0.628 (inactive) | -5.2e-05 (inactive) | 0.00385 (inactive) | 11.3% (inactive) | 6.11% (inactive)
Cc1onc(-c2ccccc2Cl)c1C(=O)NCc1cccnc1 | 700 | 1% (inactive) | 8.2% (inactive) | 97.9 | 8.5% (inactive) | 92.3 | -0.523 (inactive) | 1.3e-05 (inactive) | 0.00593 (inactive) | 17.8% (inactive) | 19.3% (inactive)
COc1cc(C(=O)NCCc2ccc3c(c2)OCCO3)ccc1OCC(=O)N1CCOCC1 | 632 | 2.4% (inactive) | 11.3% (inactive) | 87.3 | -76.6% (inactive) | 96.6 | -0.298 (inactive) | -5.4e-05 (inactive) | 0.00507 (inactive) | 14.7% (inactive) | 15.3% (inactive)
CC(=O)N1CCN(c2ccc(S(=O)(=O)N3CCCCC3)cn2)CC1 | 719 | 0.8% (inactive) | 4.2% (inactive) | 101 | -6.8% (inactive) | 132 | -0.591 (inactive) | 1.1e-05 (inactive) | 0.00522 (inactive) | 6.79% (inactive) | 8.53% (inactive)
